Screening data (PubChem)
EBV gp42 block: EBV gp42 inhibition. Q1HVG2. Fluorescence polarization binding assay, mP read-out. inhibition, % (tested at 21.74 µM). 220,000 compounds, 0.42% hits. AID 1085; in the data active means inhibition above about 50%
Bcl-xL primary: inhibitors of human Bcl-xL; GST-Bcl-xL / FITC-Bim BH3 peptide fluorescence polarization; inhibition, % at 10.9 µM; AID 2129; 320,000 compounds, 0.7% hits; Q07817;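 active means inhibition above the mean of all tested compounds plus 3 SD, cutoff set per campaign, cut at about 30% in these data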;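 further: 0% = DMSO wells and 100% = unlabeled Bim-BH3 peptide competitor; inhibitors lower millipolarization by displacing the labeled peptide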
GLD-1 RNA inh: GLD-1-TGE RNA interaction inhibition (C. elegans); inhibition, % at 5.96 µM; purified GLD-1 + fluorescein TGE RNA, fluorescence polarization; Q17339; 320,000 compounds, 0.44% hits;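 active means percent inhibition above a per-plate cutoff, the plate mean of test compounds plus 3 SD, cut at about 30% in these data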;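 further: 0% = DMSO wells with GLD-1 and probe and 100% = wells lacking GLD-1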
E coli Lon inh: E. coli protease La inhibition; P0A9M0; AID 602123; 360,000 compounds, 0.42% hits; purified E. coli Lon protease, fluorescence polarization; inhibition, % at 7.94 µM; in the data active means inhibition above about 13%, passing the limit was not always enough;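 further: 0% = enzyme with probe and DMSO and 100% = no enzyme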
Target sequence (P0A9M0 whole entry, looked up): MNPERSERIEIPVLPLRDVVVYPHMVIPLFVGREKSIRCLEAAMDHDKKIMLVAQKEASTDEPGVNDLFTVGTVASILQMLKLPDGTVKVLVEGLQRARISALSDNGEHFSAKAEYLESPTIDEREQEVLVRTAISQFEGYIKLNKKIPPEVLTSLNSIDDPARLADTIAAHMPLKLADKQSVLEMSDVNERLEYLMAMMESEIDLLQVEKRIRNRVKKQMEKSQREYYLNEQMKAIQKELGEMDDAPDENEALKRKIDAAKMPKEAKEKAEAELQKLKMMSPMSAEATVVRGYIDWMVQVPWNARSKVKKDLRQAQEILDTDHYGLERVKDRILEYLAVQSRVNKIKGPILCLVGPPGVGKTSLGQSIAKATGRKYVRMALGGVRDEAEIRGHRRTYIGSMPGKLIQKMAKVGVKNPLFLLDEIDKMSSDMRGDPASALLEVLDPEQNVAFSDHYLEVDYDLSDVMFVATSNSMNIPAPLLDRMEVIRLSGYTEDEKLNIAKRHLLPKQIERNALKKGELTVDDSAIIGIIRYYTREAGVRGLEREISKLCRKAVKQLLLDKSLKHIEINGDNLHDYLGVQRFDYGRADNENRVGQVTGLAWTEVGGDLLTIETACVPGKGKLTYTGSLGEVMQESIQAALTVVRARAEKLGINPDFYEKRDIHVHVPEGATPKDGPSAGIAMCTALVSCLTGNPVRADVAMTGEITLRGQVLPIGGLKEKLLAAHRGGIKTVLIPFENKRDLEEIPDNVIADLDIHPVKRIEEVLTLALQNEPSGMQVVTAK
MEX-5 binding: C. elegans MEX-5 TCR-2 RNA binding activity | MEX-5/FITC-TCR2 RNA binding, fluorescence polarization; stronger effect = lower value | 300,000 compounds, 0.38% hits | activity score (negative = inhibition of binding), % at 10 µM | AID 1832;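 active means inhibition past about -25% in most replicates, and total fluorescence under double the plate's negative control median, limit read from the data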;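 further: 0% = DMSO and -100% = 5 µM competing unlabeled TCR2 RNA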
The depositor's hits bear a star; ? = inconclusive; . = not tested or not shown. Sampled rows, rich in hits. Any-hit rate of the full collection: about 1.3%.

SMILES	EBV gp42 block	Bcl-xL primary	GLD-1 RNA inh	E coli Lon inh	MEX-5 binding
COc1cc(C=C2C(=O)c3ccccc3C2=O)cc(OC)c1OC	95.4*	11.1	2.3	-8.7	-54.1*
Cc1cc(C)c2c(N=NN3CCOCC3)[nH]nc2n1	-6.6	3.1	5.9	11.3	-2.2
Cc1cnn(C(=O)c2cc(-c3ccccn3)nc3ccc(Cl)cc23)c1	-0.3	31.1*	0.8	9.8	0.5
Cc1ccccc1C1C(C#N)=C2NC(=O)c3c(sc4c3CCCCC4)N2C2=C1C(=O)CC(C)(C)C2 (stereo unspecified)	-14.6	29.7	101.1*	.	?
CC(C)(C)NS(=O)(=O)c1ccc(OCC(=O)NCCC2=CCCCC2)cc1	-3.4	6.2	-3.8	6.6	-0.9
CCN1C(=O)c2ccccc2S(=O)c2ccc(C(=O)N3CCN(C(=O)c4ccco4)CC3)cc21 (stereo unspecified)	-15.2	-2.6	4.1	-12.8	-3.1
COc1ccc2nc3ccccc3nc2c1NC(=O)c1ccc(Cl)cc1Cl	24.9	3.9	13.1	-7.2	-53.2*
CCNC(=O)C1CCCN1S(=O)(=O)c1ccc2ccccc2c1 (stereo unspecified)	.	3.0	4.6	-12.7	0.9
Cc1ccccc1Cn1ccc(NC(=O)c2cnn3c2NC(c2ccccc2)CC3C(F)(F)F)n1 (stereo unspecified)	0.8	5.2	-2.9	22.3*	2.3
COc1ccc(C)cc1-n1c(C)cc(C=O)c1C	-11.6	0.1	-4.3	2.4	0.1
Cn1c(=O)c2c(C(=O)O)cc(-c3ccccc3)nc2n(Cc2ccccc2)c1=O	.	37.6*	21.8	-1.2	-11.2
O=C(O)c1ccc(S(=O)(=O)/N=C2\C=C(Nc3ccccc3F)C(=O)c3ccccc32)cc1	.	23.9	8.6	4.3	-42.2*
COc1ccc(OC)c(S(=O)(=O)N2CCN(c3c(C)cccc3C)CC2)c1	-16.2	9.5	5.7	6.3	3.4
COc1ccc(CC(NC(C)=O)C(=O)NC2CCN(S(=O)(=O)c3ccccc3)CC2)cc1OC (stereo unspecified)	-7.4	-2.2	-5.2	-0.2	-1.5
O=C(O)C1Nc2c(cccc2C(F)(F)F)C2C=CCC12 (stereo unspecified)	.	.	.	.	-29.1*
O=C(OCCN1C(=O)c2cccc3c(N4CCOCC4)ccc(c23)C1=O)c1ccccc1Cl	145.6*	25.1	19.2	-192.2	?
Nc1ccc2nc(Cc3ccccc3)[nH]c2c1	1.8	0.2	76.0*	-2.3	-8.3
Cc1cccn2c(=O)c3cc(S(=O)(=O)c4ccccc4)c(=N)n(CC4CCCO4)c3nc12 (stereo unspecified)	-0.9	4.7	-2.5	.	-38.5*
CC1=Nc2ccc(C)cc2/C1=C/c1c(N)n2nc(CC(=O)N3CCOCC3)sc2nc1=O	.	-11.1	-32.0	-89.4	-51.8*
O=C(NCCS(=O)(=O)NC1CCCC1)c1ccccc1	.	-1.1	1.7	-8.8	2.2
COc1cccc(C(=O)Nc2ccc(Oc3cccc(C(F)(F)F)c3)nc2)c1	0.3	6.5	0.4	3.3	-1.5
COC(CNC(=O)c1cc(-c2ccncc2)nc2ccc(S(=O)(=O)N3CCOCC3)cc12)OC	-14.2	0.1	4.8	1.5	-1.0
N#CC(C(=O)NC1CCCCC1)c1nc2ccccc2nc1N1CCN(c2ccc(F)cc2)CC1 (stereo unspecified)	14.2	.	.	.	-76.2*
Cc1nc(S/C(=C/c2ccc(-c3cccc(Cl)c3)o2)C(=O)O)n[nH]1	-33.5	2.3	0.5	-8.3	-35.3*
CCC1(CC)C(=O)NC(=O)NC1=NCCc1c[nH]c2ccccc12	-11.9	0.5	1.7	-1.0	2.7
SMILES	EBV gp42 block	Bcl-xL primary	GLD-1 RNA inh	E coli Lon inh	MEX-5 binding
COCCn1c(=N)c(C(=O)NCc2ccco2)cc2c(=O)n3cc(C)ccc3nc21	41.5	72.0*	56.0*	-3.7	-12.4
COc1cccc(/C=C/C(=O)OCC(=O)Nc2ccc(Cl)cn2)c1	-17.5	0.2	-4.9	13.9*	4.5
CCOC(=O)c1c(/N=C/c2cccc([N+](=O)[O-])c2O)sc(C)c1C	2.0	44.7*	21.4	0.4	-5.8
Cc1c(N)c(C(C)(C)C)cc(C(C)(C)C)c1[N+](=O)[O-]	14.9	0.2	4.5	7.3	1.3
CC(NC(=O)c1ccccc1)C(=O)OCC(=O)c1ccc(Br)cc1 (stereo unspecified)	.	169.1*	-1.0	-2.0	0.5
Cc1ccc(CC2(C)C(=O)Nc3c(Cl)ccc(Cl)c32)cc1 (stereo unspecified)	.	.	.	0.6	.
CCOC(=O)N1CCN(C(=O)c2ccc3c(SCC(=O)O)c4c(nc3c2)CCCC4)CC1	-11.9	24.8	16.4	-9.2	0.1
CN(CC(=O)Nc1ccc(F)cc1)C(=O)CCc1nc2ccccc2c(=O)[nH]1	.	11.7	0.2	4.3	-3.8
CCN(CC)c1ccc(N=Nc2ncn[nH]2)cc1	-41.9	-14.6	-33.3	-12.4	-51.9*
O=C(O)c1ccccc1-c1ccccc1C(=O)NCc1ccccc1Cl	.	4.3	9.7	-10.0	0.7
O=C(O)COc1ccc(/C=N/NC(=O)c2ccc(-c3csc(Nc4ccc(Cl)cc4)n3)cc2)cc1	92.5*	.	.	2.3	0.3
Cc1cccn2c(=O)c3cc(C#N)c(=NC(=O)c4ccco4)n(Cc4ccco4)c3nc12	-3.6	14.4	3.7	3.5	-3.4
O=[N+]([O-])c1cc(CN2CCCC2)c2cccnc2c1O	88.2*	16.0	-0.6	3.0	.
CCOc1ccc2sc(NS(=O)(=O)c3ccc(OC)c(OC)c3)nc2c1	-7.4	63.8*	9.0	1.8	0.5
O=C(CSc1nnc(Cc2cc(=O)[nH]c(=O)[nH]2)n1-c1ccc(F)cc1)N1CCCCC1	3.2	7.1	23.6	14.4*	-1.3
COc1ccc(-c2coc3c(C(=O)Nc4cccc(C(C)=O)c4)cccc23)c(C)c1	.	.	.	-14.2	.
CCOC(=O)c1cc(C#N)c(SCC(N)=O)[nH]c1=O	13.8	38.4*	12.8	-8.5	-23.5
CCCCOc1ccc2c(c1)C(=O)c1cc(O)ccc1-2	0.7	4.6	139.2*	8.5	-0.5
O=C(/C=C/c1ccc(S(=O)(=O)N2CCOCC2)cc1)NCCCn1ccnc1	-5.6	5.0	2.1	-4.0	2.5
COc1cccc(NC(=O)COC(=O)c2ccc(F)cc2F)c1	-17.7	3.5	1.5	-7.3	-1.2
O=C(O)C(=O)/C(=C\c1ccsc1)c1ccc2ccccc2n1	.	-2.4	2.7	-9.8	-47.9*
COC(=O)c1cc(-c2ccccc2)sc1N	-15.6	1.0	0.5	-10.9	-0.2
C=CC1=C(C(=O)O)N2C(=O)[C@@H](NC(=O)/C(=N\O)c3csc(N)n3)[C@H]2SC1 (stereo in doubt)	.	7.0	11.3	-1.0	-25.6*
Cc1cc(=O)cc(C)n1-c1ccc(Br)cc1	4.8	-3.6	87.9*	17.5	2.0
O=C(CSc1nc2ncccc2[nH]1)Nc1ccc2c(c1)OCO2	72.7*	2.4	1.7	-5.8	0.3
COc1ccc(CCn2c(=N)c(C(=O)NCc3ccco3)cc3c(=O)n4ccccc4nc32)cc1OC	.	.	.	-6.3	.
